Each structure is given as a SMILES string. The campaign covered roughly 340,000 compounds. About 390 (0.11%) were called active. What follows is part of a selection rich in actives, with near analogues and random picks from the rest. Values without a mark were called inactive.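 Rule for the calls: active = inhibition above the mean inhibition of all tested compounds plus 3 SD (cut at about 17% in these data); inactive = the rest.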

This passage reports inhibition results from PubChem BioAssay AID493244 (The Scripps Research Institute Molecular Screening Center, 2011).

For the test, the target named is Troponin I, cardiac muscle (Homo sapiens) + Troponin T, cardiac muscle (Homo sapiens) + Troponin C, slow skeletal and cardiac muscles (Homo sapiens) (UniProt P19429+P45379+P63316). Nature of the test: cardiac RTF calcium sensitivity inhibitors, primary screen, biochemical, IANBD-TnC fluorescence, EC70 calcium (AID 493244).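 Note: assay run at fixed EC70 calcium of 1.6 mM.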 As to conditions: IANBD-labeled cardiac RTF, Ca2+ fluorescence; at 7.15 µM; active compounds read high.
As for `COC(C(=O)Nc1ccc(S(=O)(=O)Nc2ccc(C)c(C)c2)cc1)c1ccccc1` (stereo not drawn), the inhibition was -0.7%.

Turning to `CCc1nnc(NC(=O)c2cc(S(=O)(=O)N3CCN(CC)CC3)ccc2Cl)s1`, the inhibition was -8.17%.

`COc1ccc(S(=O)(=O)NCC2CCCN(C(=O)c3occc3C)C2)cc1` (stereo not drawn): the inhibition was -1.36%.

In the case of `Cn1c(N)cc(=O)n(C)c1=S`, the inhibition is 1.39%.

In the case of `Cc1cc(C(=O)Nc2ccc(C)c(S(=O)(=O)N3CCOCC3)c2)c2ccccc2n1`, the inhibition was 5.27%.

In the case of `Cc1ccc2c(c1)N(CC(=O)N1CCCC(C)C1)C(=O)CO2` (stereo not drawn), the inhibition is -10.6%.

Regarding `Cc1ccc2c(c1)C1C[N+](C)(CC(=O)c3ccccc3)CCC1N2C(=O)c1ccccc1Cl` (stereo not drawn), the inhibition was -13.7%.

Consider `COc1cc(OC)cc(C(=O)NCC(=O)OCC(=O)NC(C)CCc2ccccc2)c1` (stereo not drawn), for which the inhibition is -1.01%.

`Cc1ccc(S(=O)(=O)N(CC(=O)Nc2cccc([N+](=O)[O-])c2)Cc2ccc(Cl)cc2)cc1`: the inhibition is 18.4% (active).

As for `CCOC(=O)C1Cn2c(nc3c(c2=O)C(C)(CC)Cc2ccccc2-3)S1` (stereo not drawn), the inhibition was -5.87%.

Turning to `O=C(COC(=O)c1ccccc1SCC(=O)NC1CCCCC1)NC1CCCCC1`, the inhibition is 1.46%.

Consider `NC(=O)C1(Nc2ccc([N+](=O)[O-])cc2)CCCC1`, for which the inhibition was 1.13%.

For `CN(CCCC(=O)Nc1nccs1)S(=O)(=O)c1ccc(Cl)cc1`, the inhibition is -8.75%.

With `O=C1N=C2SCCN2/C1=C\c1c(Cl)cccc1Cl`, the inhibition is -0.73%.

Regarding `O=C(NCCC1CCCCN1S(=O)(=O)c1ccc(Cl)cc1)C(=O)NCc1ccco1` (stereo not drawn), the inhibition is -6.03%.

For the compound `CSCC[C@H](NC(=O)N1CCn2c1nc1ccccc12)C(=O)NC1CCCCC1`, the inhibition was -6.71%.

As for `O=C(NCc1ccccc1Cl)C1CCC(CNc2c(N3CCCCC3)c(=O)c2=O)CC1` (stereo not drawn), the inhibition is -11.6%.

Regarding `COc1ccc(CCNC(=O)COC(=O)c2ncc(Cl)c(Cl)c2Cl)cc1OC`, the inhibition is 4.89%.

Consider `CC1(C)CC(=O)C=C(NCc2ccncc2)C1`, for which the inhibition was -4.04%.

On to `CCN(CC)CCNC(=O)c1ccc(NC(=O)c2c(F)cccc2Cl)cc1`, for which the inhibition is -3.23%.

In the case of `O=S(=O)(Oc1ccccc1C(=S)N1CCOCC1)c1ccc(Cl)cc1`, the inhibition was 1.09%.

As to `CCCCN(C(=O)CSCc1ccc(C)cc1)c1c(N)n(Cc2ccccc2)c(=O)[nH]c1=O`, the inhibition is -2.92%.

For the compound `Cc1cc(CNC(=O)C2CCC(=O)N(CCc3ccc(Cl)cc3)C2)no1` (stereo not drawn), the inhibition is 1.17%.

As for `CN(c1ccccc1)S(=O)(=O)c1cccc(NC(=O)Cc2ccc(Cl)cc2)c1`, the inhibition was 11.1%.

With `O=C(Nc1ccccc1)c1nnsc1S(=O)(=O)c1ccc(Cl)cc1`, the inhibition is -4.97%.

For `O=C(c1cccc(F)c1)N1CCN(c2ccc([N+](=O)[O-])c3cccnc23)CC1`, the inhibition is 12.4%.

Take `NS(=O)(=O)c1cccc(NC(=O)CC23CC4CC(CC(Br)(C4)C2)C3)c1`: the inhibition is -5.43%.

On to `Cc1c(S(=O)(=O)N2CC(C)CC(C)C2)c(=O)n(C)c(=O)n1C` (stereo not drawn), for which the inhibition was -1.29%.

In the case of `CC1CC(C)CN(C(=O)CSc2ccsc2[N+](=O)[O-])C1` (stereo not drawn), the inhibition is -12.4%.

As for `CCOC(=O)c1sc(N(Cc2ccccc2)C(=O)CN2C(=O)CN(C)C2=O)nc1C`, the inhibition is -19.2%.

Regarding `CC(NC(=O)COC(=O)C1CCN(S(=O)(=O)c2ccccc2C(F)(F)F)CC1)c1ccccc1` (stereo not drawn), the inhibition is -5.89%.

For the compound `Cn1c2c(c(=O)n(C)c1=O)C(c1ccc(O)cc1)Nc1ccccc1O2` (stereo not drawn), the inhibition is 3.38%.

On to `Cc1nc2cc(S(=O)(=O)C(F)(F)F)ccc2s1`, for which the inhibition is 0.85%.

With `O=C(O)CCCCOn1ccnc1`, the inhibition is -6.34%.

Consider `N=c1n(Cc2ccc(Cl)cc2)c2ccccc2n1CC(O)c1ccco1` (stereo not drawn), for which the inhibition was -16.9%.

Turning to `COc1cccc(CNC(=O)C(=O)NCCC2CCCCN2S(=O)(=O)c2ccc(C)cc2)c1` (stereo not drawn), the inhibition was 18.4% (active).

For the compound `COc1cccc(-n2c(=S)sc3c(=O)n(-c4ccccc4OC)c(SCC4OCCO4)nc32)c1`, the inhibition was -13.4%.

On to `C/C(=N\NC(=O)C(N)=O)c1ccc2c(c1)OCCO2`, for which the inhibition is 17.1% (active).

`Cc1ccc(NC(=O)CN(C)C(=O)c2ccc(Br)o2)cc1`: the inhibition was -14.7%.

Consider `C/C(=N/NC(=O)c1ccncc1)c1ccc2c(c1)OCO2`, for which the inhibition is -5.5%.

Consider `COc1ccc(-n2c(C)cc(C(=O)CN3C(=O)NC4(CCc5ccccc54)C3=O)c2C)cc1` (stereo not drawn), for which the inhibition is -0.58%.

As to `C[C@]12CCC(=O)C=C1C=CC1C2CC[C@@]2(C)C1CC[C@@]21CCC(=O)O1` (stereo partly drawn), the inhibition was 2.44%.

`O=C(Nc1ccc2c(c1)CCC2)c1cccc(S(=O)(=O)Nc2ccccc2Cl)c1`: the inhibition is 3.16%.

On to `COc1cccc(NC(=S)C(C#N)=C2N(C)c3ccccc3N2C)c1`, for which the inhibition is -5.1%.

Consider `Cc1ccc(-c2c[n+](=O)c3c(n2[O-])CCC3)cc1`, for which the inhibition is -7.98%.

On to `COc1ccc(NC(=O)NCc2ccc3c(c2)OCO3)c(OC)c1`, for which the inhibition is -6.62%.

Regarding `CCCn1c(=O)c(-c2ccccc2)c(O)c2ccccc21`, the inhibition was -0.9%.

As for `CC(Sc1nnc(COc2ccccc2)n1-c1ccccc1)C(=O)O` (stereo not drawn), the inhibition was 2%.

For the compound `CNC(=O)COc1ccc(S(=O)(=O)Nc2ccccc2)cc1`, the inhibition was -0.29%.

For `C=CCn1c(N)cc(=O)nc1SCC(=O)Nc1cccc2ccccc12`, the inhibition is -2.98%.

For the compound `COc1cc(OC)cc(-c2c(-c3ccc(F)cc3)c3cc(-c4ccc5cc[nH]c5c4)ccc3n2C)c1`, the inhibition was 0.02%.

As for `O=S(=O)(c1ccccc1)c1nc(Cc2ccccc2)oc1N1CCOCC1`, the inhibition is -3.71%.

As for `Cc1ccsc1C(C(=O)NC1CCCCC1)N(C(=O)Cc1cccs1)C1CC1` (stereo not drawn), the inhibition is -0.55%.

Take `COc1ccccc1S(=O)(=O)NCc1ccc(C(=O)N(C)Cc2ccc(F)cc2)cc1`: the inhibition was 4.86%.

As for `Cc1csc(/N=C/N(C)C)c1C#N`, the inhibition is 5.98%.

Consider `Cc1nc2ccc(S(=O)(=O)NCC(=O)O)cc2s1`, for which the inhibition is -1.72%.

Turning to `CC(C)(C)c1ccc(C(CC(=O)O)NS(=O)(=O)Cc2ccccc2)cc1` (stereo not drawn), the inhibition was -9.83%.

Consider `COc1cc(C(=O)Nn2c(O)c(C3=c4ccccc4=NC3=O)sc2=S)ccc1O`, for which the inhibition was -0.38%.

Take `Cc1ccc2c(c1)N(CC(=O)N1CCC(O)CC1)C(=O)CO2`: the inhibition is 6.2%.

Turning to `CCN1C(=O)/C(=C2\SC(N3CCCCC3)=NC2=O)c2ccccc21`, the inhibition was -0.1%.

In the case of `COc1ccc(NC(=O)C2COc3ccccc3O2)cc1` (stereo not drawn), the inhibition was 1.47%.

For `CC1(c2ccc3ccccc3c2)NC(=O)NC1=O` (stereo not drawn), the inhibition was -8.57%.

In the case of `O=C(C[n+]1cc(-c2ccc(Cl)c(Cl)c2)n2c1CCC2)c1cccs1`, the inhibition was 0.83%.

As to `Cc1cccc(N(C(=O)Cc2cccs2)C(C(=O)NC2CCCC2)c2ccsc2)c1` (stereo not drawn), the inhibition was 18.7% (active).

Regarding `COc1ccc2oc(N)nc2c1`, the inhibition is 1.17%.

In the case of `COc1ccc(NS(=O)(=O)c2cc(NC(=O)COc3ccccc3F)ccc2OC)cc1`, the inhibition is -0.92%.

As to `CN(CC1CCCO1)S(=O)(=O)c1ccc(C(=O)Nc2ccc(F)cc2)cc1` (stereo not drawn), the inhibition was 1.44%.

As for `CC(C)C[C@H]1CN=C(Nc2ccccc2)N1CC1CCCCC1`, the inhibition was -2.92%.

Turning to `Cc1cc(C)c2nc(SCC(=O)N(C)C3CCS(=O)(=O)C3)cc(C)c2c1` (stereo not drawn), the inhibition was -11.7%.

Regarding `CC(C)(CNC(=O)c1ccc(Cl)c(S(=O)(=O)N2CCc3ccccc3C2)c1)N1CCOCC1`, the inhibition is -11.2%.

Consider `C=CCC1(C(=O)N(C)Cc2ccccc2)CCN(C(=O)OC(C)(C)C)CC1`, for which the inhibition is -8.43%.

Regarding `CCCN(CCC)CCCNC(=O)CNC(=O)c1nn(-c2ccc(OC)cc2)c(=O)c2ccccc12`, the inhibition is 1.59%.

As to `CCCCOc1ccc(C(=O)NCC(=O)OCC(=O)N2CCN(S(=O)(=O)c3ccc(C)cc3C)CC2)cc1`, the inhibition is -7.59%.

Turning to `NC1=NC(c2ccc([N+](=O)[O-])cc2)N(c2ccc(F)cc2)C(N)=N1` (stereo not drawn), the inhibition is 4.59%.

Regarding `Cc1cc(C)n(Cc2cnc(N3CCOCC3)s2)n1`, the inhibition was 9.55%.

With `CC(C)(C)c1ccc(C(=O)NCc2nnc(SCC(=O)N3CCCc4ccccc43)n2-c2ccccc2)cc1`, the inhibition is -6.84%.

With `CCOC(=O)N1CCN(Cc2nc3cc(NC(=O)CC)ccc3n2CC)CC1`, the inhibition was -8.27%.

`CCCCCn1c(=O)c(C(=O)OCC)c(Cl)c2ccccc21`: the inhibition is 2.78%.

As for `C=CCC(CC=C)(C(N)=O)c1ccccc1`, the inhibition was -6.01%.

Take `OCCC1CN(Cc2ccc(Oc3ncccn3)cc2)CCN1CCc1ccccc1` (stereo not drawn): the inhibition is -5.37%.

With `O=C(CN1CCOCC1)Nc1cccc([N+](=O)[O-])c1`, the inhibition is -4.8%.

For `Cc1ccc(C(=O)NCCc2nnc(SCC(=O)Nc3cccc(C(=O)O)c3)n2C)cc1`, the inhibition was -8.53%.

For the compound `Cc1ccc(OC(=O)CCC(=O)Nc2ccc(Br)cc2)cc1`, the inhibition was -3.9%.

For `Cc1cc(NC(=O)CCC(=O)N(CC(=O)NCC2CCCO2)c2ccccc2)no1` (stereo not drawn), the inhibition was 18.5% (active).

Consider `COc1cc(OC)c2c(c1)OC(=O)CC2c1cc(OC)c(OC)c(OC)c1` (stereo not drawn), for which the inhibition was -1.64%.

Regarding `O=C(O[C@@H]1[C@H](Cc2ccccc2)NS(=O)(=O)[C@H]2C[C@@H]3C=C[C@]12O3)c1ccccc1Br`, the inhibition is -4.49%.

On to `O=C(O)c1cccc(S(=O)(=O)Nc2ccc(O)cc2Sc2nc3ccccc3s2)c1`, for which the inhibition was 20.3% (active).

On to `CC(C)c1cc(C(=O)N/N=C/c2ccoc2)c(O)c(C(C)C)c1`, for which the inhibition was -3.15%.
